SMILES strings stand for the structures. “And” between values parts separate entries of the source, which are not always exact repeats. Equal entries are not always repeated. Inconclusive results are not listed. Where a call stands in place of a potency, no number is given. A number with no mark means an inactive call. The source made the active and inactive calls. Calls come from the whole dose curve; as a rule, active = well fitted inhibition curve with a large enough effect; inconclusive = small, poorly fitted or top-dose-only effect; inactive = no such curve, though single readings can be large or run the other way.
Potency is the fitted concentration of half-maximal effect.

A short description of this assay: Primary qHTS for inhibitors of nuclear receptor binding SET domain protein 2 (NSD2) in an RCH-ACV wild type WT cells (2C) (AID 1645877). Note: nearly all actives have a fitted effect of over 70% in size. To be noted: RCH-ACV (leukaemia line) NSD2 WT (2C) viability, CellTiter-Glo, 72 h; series mostly up to 44.9 µM.
For `Cc1ncc(CO)c(CO)c1O`, the Potency result is “inactive”.
Regarding `Cc1ccc(C(=O)C(=O)O)cc1C`, the Potency entry was “inactive”.
For `CN1N=C(C(N)=O)CCC1=O`, the Potency result is “inactive”.
With `O=C1NC(c2cccc([N+](=O)[O-])c2)=CCN1c1ccccc1O`, the Potency result was “inactive”.
On the same count and under the same terms, to `COc1cc(S(N)(=O)=O)cc(C(=O)O)c1OC` belongs “inactive”.
On to `COC(=O)c1ccc(NC(C)=O)cc1OC`, for which the Potency result is “inactive”.
Turning to `COC(=O)c1cc(Cl)c(NC(C)=O)cc1OC`, the Potency result was “inactive”.
On the same count and under the same terms, in the case of `CC(=O)N(CC(=O)N(C)C)c1ccccc1` it was “inactive”; in that of `CC(C)C(C)(C)C(C)(C)C(C)(C)S`, “inactive”.
For `CC1CN(c2cc3c(cc2F)c(=O)c(C(=O)O)cn3-c2ccc(F)cc2F)CCN1` (stereo not drawn), the activity change, negative = cell killing was -0.258% [at 4.96 µM].
As to `CN1Cc2cc(C(=O)N3CCC(C4CCNCC4)CC3)ccc2NC(CC(=O)O)C1=O` (stereo not drawn), the Potency entry is “inactive”.
For the compound `O=C(O)c1ccccc1S`, the Potency entry was “inactive”.
`Cn1c(=O)c2c(ncn2CC(=O)O)n(C)c1=O`: the Potency entry was “inactive”.
Turning to `COC(=O)C1=C(C)NC(C)=C(C(=O)OCCc2ccc(N3CCN(C(c4ccccc4)c4ccccc4)CC3)cc2)C1c1cccc([N+](=O)[O-])c1` (stereo not drawn), the Potency entry is “inactive”.
As for `Cc1ccc(C(C)OC(=O)C2(C)CCC(C(=O)O)C2(C)C)cc1` (stereo not drawn), the Potency entry was “inactive”.
Still for that read-out and setting: to `N[C@@H](Cc1cc(I)c(O)c(I)c1)C(=O)O` belongs “inactive”; to `C[N+](C)(CCOc1ccccc1)Cc1cccs1`, 26.6 µM (active).
For `COC(=O)[C@H]1[C@H]2C[C@@H]3c4[nH]c5cc(OC)ccc5c4CCN3C[C@H]2C[C@@H](OC(=O)/C=C/c2ccc(O)c(OC)c2)[C@@H]1OC`, the Potency was 4.73 µM (active).
With `Oc1ccccc1`, the Potency entry was “inactive”.
Take `OC1(c2ccccc2)CCNCC1`: the Potency result is “inactive”.
Regarding `CC(=O)Oc1ccc(C2(c3ccc(OC(C)=O)cc3)Oc3ccccc3NC2=O)cc1`, the Potency is 10.3 µM (active).
In the case of `C[C@H]1C[C@H](O)c2ccsc2S1(=O)=O`, the Potency entry was “inactive”.
With `CC(=O)OCC(=O)[C@@]1(O)CCC2C3CCC4=CC(=O)CC[C@]4(C)C3[C@@H](O)C[C@@]21C` (stereo partly drawn), the Potency is 0.15 µM (active).
Take `Cc1cc(O)c(C)c(C)c1O`: the Potency result was “inactive”.
`COc1ccc(/C(C)=C/C(=O)O)c(OC)c1`: the Potency entry was “inactive”.
On to `NCC[C@H](O)C(=O)N[C@@H]1C[C@H](N)[C@@H](O[C@H]2O[C@H](CN)[C@@H](O)[C@H](O)[C@@H]2O)[C@H](O)[C@@H]1O[C@H]1O[C@H](CO)[C@@H](O)[C@H](N)[C@@H]1O`, for which the activity change, negative = cell killing is -24.5% [at 0.588 µM].
`CC1(C)O[C@@H]2C[C@H]3[C@@H]4C[C@H](F)C5=CC(=O)C=C[C@]5(C)[C@@]4(F)[C@@H](O)C[C@]3(C)[C@]2(C(=O)CO)O1`: the Potency was 0.8 nM (active) and 5.9 nM (active).
Consider `CCCCCC(=O)O[C@]1(C(C)=O)CC[C@H]2[C@@H]3CCC4=CC(=O)CC[C@]4(C)[C@H]3CC[C@@]21C`, for which the Potency was 10.6 µM (active).
On the same count and under the same terms, in the case of `O=C(OCC1(COC(=O)c2cccnc2)CCCC(COC(=O)c2cccnc2)(COC(=O)c2cccnc2)C1O)c1cccnc1` it was “inactive”.
In the case of `CCOc1ccccc1OCC1CNCCO1` (stereo not drawn), the Potency result is “inactive”.
Turning to `CCOC(=O)c1ccc(OCCN2C[C@H](O)[C@@H](O)[C@H](O)[C@H]2CO)cc1`, the Potency entry was “inactive”.
Take `CCN(CC)CC(=O)OCC(=O)[C@@]1(O)CC[C@H]2[C@@H]3CCC4=CC(=O)CC[C@]4(C)[C@H]3[C@@H](O)C[C@@]21C`: the Potency was 0.0944 µM (active).
Consider `COC(=O)c1cc(S(N)(=O)=O)ccc1OC`, for which the Potency entry was “inactive”.
On to `OC1(c2ccc(Cl)cc2)CCNCC1`, for which the Potency result is “inactive”.
Take `Cc1nc(C2CCCCC2)c(-c2ccc(S(N)(=O)=O)c(F)c2)o1`: the Potency is 13.3 µM (active).
For the compound `CO/N=C(\C(=O)O)c1csc(NC(=O)CCl)n1`, the Potency entry was “inactive”.
With `CC(=O)/C=C/C=C1/C2CCC(C2)C1(C)C` (stereo not drawn), the Potency entry is “inactive”.
For the compound `CCCc1ccc(OCC(=O)N2CCN(C(=O)COc3ccc(CCC)cc3OC)CC2)c(OC)c1`, the Potency result was “inactive”.

These data come from PubChem BioAssay (NCATS).
